Assay results from PMC4336329 (PLoS ONE, 2015).
Screen size: about 310,000 compounds; about 14,000 (4.5%) showed an effect of 50% or more. The effect is printed as a negative number. The list comes from a sample in which strong results are over-represented; it also holds similar structures and randomly drawn compounds.

target: human ether-à-go-go-related gene (hERG) potassium channel (human, UniProt Q12809); test: primary screen, population patch clamp on CHO cells stably expressing hERG; higher = less effect of the substance
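Note: peak tail current of the secondary pulse compared with the same well before compound.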

Chain of human ether-à-go-go-related gene (hERG) potassium channel (Q12809 whole entry, looked up): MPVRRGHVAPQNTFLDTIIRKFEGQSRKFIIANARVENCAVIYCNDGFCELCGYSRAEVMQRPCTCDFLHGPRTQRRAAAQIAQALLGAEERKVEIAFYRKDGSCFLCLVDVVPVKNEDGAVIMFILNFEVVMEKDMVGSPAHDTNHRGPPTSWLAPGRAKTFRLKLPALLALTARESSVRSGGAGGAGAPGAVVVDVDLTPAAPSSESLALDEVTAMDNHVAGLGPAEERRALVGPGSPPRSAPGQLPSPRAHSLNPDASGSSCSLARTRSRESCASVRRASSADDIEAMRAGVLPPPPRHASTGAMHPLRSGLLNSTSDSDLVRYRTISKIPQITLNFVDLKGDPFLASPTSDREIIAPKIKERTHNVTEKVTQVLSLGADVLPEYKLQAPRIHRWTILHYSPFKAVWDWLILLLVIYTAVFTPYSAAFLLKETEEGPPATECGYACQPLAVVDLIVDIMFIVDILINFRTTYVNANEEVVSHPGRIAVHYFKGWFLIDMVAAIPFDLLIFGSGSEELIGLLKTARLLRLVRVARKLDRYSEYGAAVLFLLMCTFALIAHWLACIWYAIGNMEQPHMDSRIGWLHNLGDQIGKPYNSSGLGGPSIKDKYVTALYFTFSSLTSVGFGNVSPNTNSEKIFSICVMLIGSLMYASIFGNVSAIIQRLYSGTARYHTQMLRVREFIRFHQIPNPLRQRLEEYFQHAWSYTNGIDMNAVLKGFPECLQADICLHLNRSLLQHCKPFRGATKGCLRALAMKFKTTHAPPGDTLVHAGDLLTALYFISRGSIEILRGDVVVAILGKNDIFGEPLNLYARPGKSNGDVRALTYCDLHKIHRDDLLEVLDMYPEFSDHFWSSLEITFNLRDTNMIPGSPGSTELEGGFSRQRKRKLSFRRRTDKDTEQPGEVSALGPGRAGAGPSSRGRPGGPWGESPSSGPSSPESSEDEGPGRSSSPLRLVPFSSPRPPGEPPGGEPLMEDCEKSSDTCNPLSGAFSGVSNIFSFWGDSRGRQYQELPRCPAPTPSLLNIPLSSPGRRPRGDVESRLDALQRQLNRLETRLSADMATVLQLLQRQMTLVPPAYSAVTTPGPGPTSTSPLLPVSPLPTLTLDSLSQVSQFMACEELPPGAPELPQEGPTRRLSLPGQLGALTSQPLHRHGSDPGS

Structure (SMILES) | hERG current change (%, negative = inhibition) at 10uM [%]
Cc1ccc(-n2c(C)nnc2SCC(=O)N2CCOCC2)cc1 | 21.9
O=C(NC1CCCCC1)N1CCN(c2ccccc2)CC1 | -0.0694
COc1cccc(N2CCN(C(=O)c3cc4c(OC)c(OC)c(OC)cc4[nH]3)CC2)c1 | 9.11
Cc1ccc(C2=NN(CCC(=O)N3CCC4(CC3)OCCO4)C(=O)CC2)cc1 | -57.5
CC1(c2ccc(Cl)cc2)NC(=O)N(CC(=O)N2CCN(S(=O)(=O)c3ccccc3)CC2)C1=O (centres unmarked) | -50
CCN(CC)c1ccc(NC(=O)Nc2cccc3ccccc23)cc1 | 7.7
Cc1cc(NC(=O)CN2C(=O)CC(c3ccco3)Sc3ccccc32)no1 (centres unmarked) | -61.8
N#C/C(C(=O)N1CCOCC1)=C1\Nc2ccccc2S1 | 2.1
c1ccc(CN2CCC3(CC2)Nc2ccccc2CO3)cc1 | -21.9
COc1ccc(CNC2CCSc3ccccc32)cc1OC.O=C(O)C(=O)O (centres unmarked) | 9.97
CCOC(=O)C1(Cc2cccc(OC)c2)CCN(C(C)COC)CC1 (centres unmarked) | 5.9
CCOc1ccccc1NC(=O)NCc1ccco1 | 8.52
COc1ccc(N(C(C)C(=O)N/N=C/c2cc(Br)c(C)o2)S(C)(=O)=O)cc1 (centres unmarked) | -54
CCN1CCN(CC(=O)N2CCCC(C(=O)c3ccc(Oc4ccccc4)cc3)C2)CC1 (centres unmarked) | -52.7
Cn1c(C(=O)NC2CCCCC2)cc2sccc21 | -7.87
COC(=O)c1c(NC(=O)C(=O)N2CCOCC2)sc2c1CCCC2 | 7.47
COc1ccc(OC)c(C(C(=O)NC2CCCCC2)N(C(=O)c2snc(C(N)=O)c2N)c2ccccc2OC)c1 (centres unmarked) | 14.8
OC(COc1ccccc1)CN1CCCC1 (centres unmarked) | 14.5
O=C(Nc1ccc(F)cc1)c1ccccc1S(=O)(=O)c1ccccc1[N+](=O)[O-] | -17.5
Cl.Fc1ccc(Cn2nnnc2CN2CCc3ccccc3C2)cc1 | -10.6
CCc1nn(CC(=O)NCCCN2CCN(C)CC2)c(=O)c2cc3sccc3n12 | 7.04
O=C(NCc1cccc(Cl)c1)c1ccc(CS(=O)Cc2ccccc2Cl)o1 (centres unmarked) | -3.52

Structure (SMILES) | hERG current change (%, negative = inhibition) at 10uM [%]
c1ccc2c(c1)CC/C2=N/Nc1nc2ccccc2[nH]1 | 9.49
Cl.O=S(=O)(c1ccc2ccccc2c1)N(CC(O)CN1CCOCC1)c1ccccc1 (centres unmarked) | -47.9
CCCc1cc(N2CCCC2)n2nc(C)c(-c3ccccc3)c2n1 | 8.36
O=C(c1ccco1)N1CCN(S(=O)(=O)c2cccc([N+](=O)[O-])c2)CC1 | -20.7
O=C1COc2ccc(N3C(=O)c4ccccc4C3=O)cc2N1 | 27.5
CCOC(=O)c1ccc(N=C(C)c2c(O)[nH]c(=O)[nH]c2=O)cc1 | 10.8
Cc1cccc(-c2noc(CNC(=O)Nc3ccc(F)cc3)n2)c1 | 8.56
CCN1CCN(c2cc(C)c3cc(NC(=O)c4ccc5c(c4)OCO5)ccc3n2)CC1 | -38.6
COC(=O)c1ccc(C(=O)OC)c(NC(=O)CN2CCN(c3ccc(OC)cc3)CC2)c1 | 11.5
Cc1cccc(NC(=O)/C=C/c2ccc3c(c2)OCO3)n1 | 19.1
Cc1nn(CC(=O)NCc2ccccn2)c(C)c1[N+](=O)[O-] | -10.9
COc1ccc(C2(C(=O)Nc3ccc(C)c(C)c3)CCOCC2)cc1 | 6.97
Cc1cc(=O)n2nc(N3CCC(C(=O)NCc4ccc(F)cc4)CC3)sc2n1 | -55.5
O=C(NCCCc1ccccc1)c1ccccc1O | -0.415
Cn1c(=O)n(CCc2ccccc2)c(=O)c2c1nc1n2CCN1Cc1ccco1 | -55.5
Cc1ccc(N(CCCCN2C(=O)c3ccccc3C2=O)C(=O)c2cccs2)cc1 | -67.3
CCN(CC)S(=O)(=O)c1ccc(N2CCOCC2)c(NC(=O)CC2OC(=O)c3ccccc32)c1 (centres unmarked) | -26
CC(C)(C)C(=O)Nc1ccc(N=Nc2ccccc2)cc1 | -0.305
C=CCn1c(COc2ccccc2)nnc1SCC(=O)O | -3.46
CC(C)Cn1c(N2CCN(CC(=O)Nc3ccc(Cl)cc3)CC2)nc2ccccc21 | -70.5
O=C(CCCc1nc2ccccc2s1)NCc1ccccc1F | -20.2
Cc1nc2ccc(NC(=O)Cc3cccs3)cc2s1 | 11
